High-throughput results (PubChem BioAssay)
Compounds with a hit are over-represented: about 5.2% of the library has one in this group of screens.
SMARCA2 activ = activators of SMARCA2 function. MG213 cells, MMTV-luciferase reporter, dexamethasone, overnight. activation, % at 9.1 µM. 370,000 compounds, 1% hits. AID 652017; in the data active means activation above about 7.8%;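 further: 0% = vehicle wells and 100% = reference activator wells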
SKN-1 inh = inhibitors of C. elegans SKN-1; 360,000 compounds, 0.49% hits; C. elegans VP596 Pgst-4::GFP/RFP ratio, acrylamide-induced, 24 h; inhibition, % at 21.8 µM; AID 624304;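 active means interference check ratio from 0.5 to 1.5 plus GFP to RFP signal ratio inhibition reaching or exceeding a fixed threshold, cut at about 30% in these data, passing the limit was not always enough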
NR3A LBD binder = modulates the human NR3A ligand-binding domain; NR3A LBD differential scanning fluorimetry, Tm shift; 0% = protein alone, 100% = glycine-bound protein; Tm shift relative to glycine control, % at 25 µM; 340,000 compounds, 2.5% hits;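 active means melting temperature shift of at least 10% of the positive control shift, at one fixed dose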
NadD inh = blocks S. aureus nicotinate mononucleotide adenylyltransferase | purified NadD enzyme, colorimetric absorbance read-out | inhibition, % at 20 µM | 360,000 compounds, 0.78% hits; in the data active means inhibition above about 26%
Vif inh = HIV Vif inhibition | inhibition, % at 7.49 µM | 340,000 compounds, 0.35% hits | HEK293T cells, Vif self-association by quenched fluorescence, imaging, 24 h | AID 602346; in the data active means inhibition above about 50%, passing the limit was not always enough
esBAF inh = SWI/SNF esBAF complex inhibition; mouse ES cells, Bmi1-luciferase knock-in reporter, 24 h; 100% = twice the neutral-well signal; 350,000 compounds, 2% hits; reporter increase, % at 12.5 µM; in the data active means activation above about 40%;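 further: 0% = median of the plate's neutral control wells and 100% = double that signal; a rise in the Bmi1 reporter signal indicates esBAF inhibition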
* = called active by the depositor; . = not tested or not shown.

SMILES	SMARCA2 activ	SKN-1 inh	NR3A LBD binder	NadD inh	Vif inh	esBAF inh
COc1ccc(-c2nnn(Cc3ccccc3F)n2)cc1	1	5	4	-9	-1	64*
C[C@@H]1CN([C@H](C)CO)S(=O)(=O)c2ccc(C#C[C@@H](C)O)cc2O[C@@H]1CN(C)C(=O)CC1CC1	.	.	.	.	.	-3
C/C=C/c1cnc2c(c1)C(=O)N([C@@H](C)CO)C[C@@H](C)[C@H](CN(C)C(=O)C1CC1)O2	.	.	.	.	.	0
CCCc1cc(C(=O)Nc2nnc(C)s2)cs1	4	2	0	0	0	50*
O=[N+]([O-])c1ccc(NN=Cc2ccccc2O)nc1	-3	14	26*	-1	8	-48
CC(C)C(=O)Nc1nc(-c2ccccc2)ns1	3	15	-38	-2	-13	56*
C[C@H]1CN([C@@H](C)CO)C(=O)Cc2cc(NC(=O)Cc3cn(C)c4ccccc34)ccc2O[C@@H]1CN(C)C(=O)NC1CCCCC1	.	.	.	.	.	-4
O=C(O)CN1C(=O)/C(=C\c2cc(Br)ccc2OCc2ccc(F)cc2)SC1=S	1	-12	29*	9	-7	-5
COc1ccc(-c2cc(O)cc(O)c2)cc1	6	5	11*	-7	1	6
CO[C@H]1CN(C)C(=O)c2cc(NC(C)=O)ccc2OC[C@H](C)N(C(=O)CC2CC2)C[C@@H]1C	.	.	.	.	.	-5
COc1ccc(NC(=O)CCN2C(=O)C3CC=C(Cl)CC3C2=O)cc1 (centres undefined)	-1	-10	32*	0	-7	.
CCN1[C@H](C(=O)NCc2ccc(F)cc2)[C@@H](CO)[C@@H]2Cn3c(ccc(-c4ccccc4OC)c3=O)[C@@H]21	.	.	.	.	.	-1
COc1ccc(C(O)c2ncc(-c3ccc4ccccc4c3)[nH]2)cc1 (centres undefined)	6	0	.	0	-8	14
C=CCSc1nc(N)c2c(C)c(C)sc2n1	3	-6	-2	5	11	46*
O=C(Nc1ccc2nn(-c3ccc(F)cc3)nc2c1)c1cccnc1	0	11	2	-1	3	.
CC(C)(C)c1ccc(/C=C/C(=O)N2CCc3ccccc3C2)cc1	1	-8	-1	-4	0	-1
COc1cccc(NC2SC(=O)N(c3ccccc3)C2=O)c1 (centres undefined)	8.0*	3	-40	-2	-1	59*
CCOC(=O)c1ccc2c(c1)NCc1cccc(OC)c1O2	6	6	9	-4	-1	58*
C[C@@H]1CN(Cc2nc(-c3cccs3)no2)C[C@H](C)O1	-2	0	-3	1	3	.
Cc1c2cc(O)c(=O)cc-2oc2cc(O)c(O)cc12	0	46	5	52*	9	-16
COc1cccc(S(=O)(=O)N(C)C[C@@H]2OCc3cn(nn3)CCCC(=O)N([C@H](C)CO)C[C@@H]2C)c1	.	.	.	.	.	0
C[C@@H]1CCCCO[C@H](CN(C)C(=O)c2ccccc2)[C@H](C)CN([C@H](C)CO)C(=O)c2cc(NS(C)(=O)=O)ccc2O1	.	.	.	.	.	2
CC(=O)N1CCN(C(=O)c2ccc(-c3ccccc3Cl)o2)CC1	4	-5	-1	3	36	47*
Cc1ccc(CNc2ccc([N+](=O)[O-])cc2C(N)=O)cc1	6	13	-1	-17	-1	54*
C[C@H]1CN([C@@H](C)CO)S(=O)(=O)c2ccc(-c3ccc(C(=O)N(C)C)cc3)cc2O[C@H]1CN(C)C(=O)C1CCC1	.	.	.	.	.	3
COc1ccc(S(=O)(=O)Nc2ccc3c(c2)C(=O)N([C@@H](C)CO)C[C@H](C)[C@H](CN(C)C(=O)CCCN(C)C)OCCCC[C@H](C)O3)cc1	.	.	.	.	.	-2
Cc1nc(NC(=O)C2CC2)sc1C(=O)Nc1ccccc1	4	1	1	-7	2	0
O=C(Nc1ccccc1F)N[C@H]1CC[C@@H](CCNC(=O)C2CCCC2)O[C@H]1CO	.	.	.	.	.	6
O=C(c1ccc(Cl)c([N+](=O)[O-])c1)N(c1ccccn1)c1ccccn1	-1	-4	15*	-3	1	.
CC(=O)Nc1c(C(=O)c2ccc(F)cc2)oc2ccccc12	-3	-31	-1	-3	-10	-1
